For some assays here: Potency and affinity values are given separately.

Holding throughout (set-up): scale not given: direction of the effect not stated beside the values
Test [1] has as its target Protein translocase subunit SecA (Escherichia coli (strain K12)) (UniProt P10408). Briefly: Assay to Identify E. coli SecA ATPase Inhibitors. It counts as functional. The settings on record: 30 µM.
For test [2], the target named is T1, Ubiquitin-activating enzyme e1, putative (Leishmania donovani (strain BPK282A1)) (UniProt E9BSI1).
T1 sequence (whole entry): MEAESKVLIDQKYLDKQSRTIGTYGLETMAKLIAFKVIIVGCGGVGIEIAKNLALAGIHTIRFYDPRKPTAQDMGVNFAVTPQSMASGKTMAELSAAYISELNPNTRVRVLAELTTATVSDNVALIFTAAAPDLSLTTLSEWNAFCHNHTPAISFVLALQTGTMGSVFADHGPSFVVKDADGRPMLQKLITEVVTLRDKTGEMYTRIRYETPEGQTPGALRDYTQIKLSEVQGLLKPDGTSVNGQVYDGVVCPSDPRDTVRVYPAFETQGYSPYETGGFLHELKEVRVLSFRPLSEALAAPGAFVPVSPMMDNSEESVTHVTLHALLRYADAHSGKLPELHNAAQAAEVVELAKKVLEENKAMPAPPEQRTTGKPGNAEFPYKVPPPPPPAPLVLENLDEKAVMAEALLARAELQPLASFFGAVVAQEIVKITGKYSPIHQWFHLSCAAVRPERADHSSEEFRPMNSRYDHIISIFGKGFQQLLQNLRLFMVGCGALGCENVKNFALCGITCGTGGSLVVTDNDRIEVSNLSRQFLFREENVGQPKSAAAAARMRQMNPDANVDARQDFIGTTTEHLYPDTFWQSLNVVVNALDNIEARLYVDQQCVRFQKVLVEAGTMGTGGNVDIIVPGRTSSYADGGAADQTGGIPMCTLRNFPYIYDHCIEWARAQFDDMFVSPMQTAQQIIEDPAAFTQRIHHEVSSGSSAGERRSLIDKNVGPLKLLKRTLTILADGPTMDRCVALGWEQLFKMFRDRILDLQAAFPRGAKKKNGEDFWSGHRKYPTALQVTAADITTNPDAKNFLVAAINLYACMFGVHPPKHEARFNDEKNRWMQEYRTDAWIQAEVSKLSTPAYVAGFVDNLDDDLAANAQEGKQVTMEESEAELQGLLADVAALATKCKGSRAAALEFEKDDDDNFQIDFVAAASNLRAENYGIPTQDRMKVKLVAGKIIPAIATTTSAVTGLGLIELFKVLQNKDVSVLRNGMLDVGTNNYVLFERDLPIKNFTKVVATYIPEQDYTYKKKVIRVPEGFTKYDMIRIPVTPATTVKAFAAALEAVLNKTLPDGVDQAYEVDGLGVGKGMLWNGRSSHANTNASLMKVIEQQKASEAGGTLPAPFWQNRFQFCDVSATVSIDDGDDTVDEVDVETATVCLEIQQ
In words: Leishmania donovani Ubiquitin Activating Enzyme (LdE1). It counts as functional. The settings on record: 30 µM.

The target of test [3] is Sialic acid-binding Ig-like lectin 9 (Homo sapiens) (UniProt Q9Y336). In words: Hs-Siglec9 ALPHAscreen SOP 20170721. The settings on record: 10 µM.
The next test deals with Trypanosoma cruzi. Briefly: Trypanosoma cruzi phosphomannomutase and mannose-1-phosphate guanylyltransferase assay. In kind it is functional. To be noted: 10 µM.
Test [4] addresses T2, Arginase-2, mitochondrial (Homo sapiens) (UniProt P78540).
T2 sequence (whole entry): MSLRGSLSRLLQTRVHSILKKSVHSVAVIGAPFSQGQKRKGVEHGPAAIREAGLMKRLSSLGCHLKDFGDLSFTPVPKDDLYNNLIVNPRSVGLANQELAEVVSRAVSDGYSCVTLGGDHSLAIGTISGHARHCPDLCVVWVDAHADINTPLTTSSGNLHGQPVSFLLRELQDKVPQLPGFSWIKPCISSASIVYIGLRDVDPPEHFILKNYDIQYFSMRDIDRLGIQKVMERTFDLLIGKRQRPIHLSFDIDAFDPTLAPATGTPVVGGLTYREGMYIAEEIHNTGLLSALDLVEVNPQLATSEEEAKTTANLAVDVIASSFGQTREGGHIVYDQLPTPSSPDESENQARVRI
Briefly: in vitro enzyme assay to detect the production of urea directly proportional to the activity of Arginase II. Also: in the data most compounds retested in dose-response had high values. It counts as functional. The settings on record: 33.3 µM.

In test [5] the target is T3, Proteasome subunit beta (Trypanosoma cruzi) (UniProt O96673).
T3 sequence (whole entry): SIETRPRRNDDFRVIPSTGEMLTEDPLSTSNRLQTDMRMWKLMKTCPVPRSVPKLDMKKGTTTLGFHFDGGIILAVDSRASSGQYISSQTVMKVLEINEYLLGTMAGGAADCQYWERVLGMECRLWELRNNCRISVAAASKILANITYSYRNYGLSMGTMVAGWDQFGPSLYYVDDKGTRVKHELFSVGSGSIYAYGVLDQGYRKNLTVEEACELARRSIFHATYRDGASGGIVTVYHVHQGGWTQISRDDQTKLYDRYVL
Briefly: Trypanosoma cruzi proteasome chymotrypsin-like activity (TcProtChymo) assay. Also: in the data most compounds retested in dose-response had high values. In kind it is functional. The settings on record: 9.37 µM.

The next test is filed under the species Homo sapiens. In words: To identify inhibition of the IFN signalling (Jak-Stat) pathway via expression of an eGFP reporter gene under the control of an IFN-stimulated response element (ISRE) containing MxA promoter. It counts as functional. The settings on record: 30 µM.
The target in test [6] is T4, Tyrosyl-tRNA synthetase, putative (Trypanosoma cruzi (strain CL Brener)) (UniProt Q4DSP6).
T4 sequence (whole entry): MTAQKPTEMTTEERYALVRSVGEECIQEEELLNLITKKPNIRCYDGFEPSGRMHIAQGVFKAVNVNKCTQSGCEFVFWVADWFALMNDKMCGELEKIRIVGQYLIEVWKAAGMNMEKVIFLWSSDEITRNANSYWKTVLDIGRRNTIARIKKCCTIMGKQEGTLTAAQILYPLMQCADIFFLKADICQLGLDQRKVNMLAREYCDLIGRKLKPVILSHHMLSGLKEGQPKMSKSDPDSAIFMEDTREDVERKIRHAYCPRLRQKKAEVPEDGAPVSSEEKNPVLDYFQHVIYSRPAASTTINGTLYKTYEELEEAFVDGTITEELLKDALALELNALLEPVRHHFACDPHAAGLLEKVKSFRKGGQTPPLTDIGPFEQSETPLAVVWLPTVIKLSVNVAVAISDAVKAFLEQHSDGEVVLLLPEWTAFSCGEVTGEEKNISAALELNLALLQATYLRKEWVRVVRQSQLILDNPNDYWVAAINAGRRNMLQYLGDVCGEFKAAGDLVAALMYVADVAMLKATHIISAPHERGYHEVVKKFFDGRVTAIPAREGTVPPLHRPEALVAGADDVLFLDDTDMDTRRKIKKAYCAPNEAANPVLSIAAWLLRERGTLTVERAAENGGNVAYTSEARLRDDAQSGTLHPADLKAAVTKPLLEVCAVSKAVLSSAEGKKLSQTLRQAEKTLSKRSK
Briefly: Trypanosoma cruzi tyrosyl tRNA synthetase (TcYRS) _High Tyrosine SOP. Also: in the data most compounds retested in dose-response had high values. In kind it is functional. To be noted: 30 µM.

The target in test [7] is T4, Tyrosyl-tRNA synthetase, putative (Trypanosoma cruzi (strain CL Brener)). In words: Trypanosoma cruzi tyrosyl tRNA synthetase (TcYRS) SOP. The settings on record: 30 µM. In kind it is functional.
For test [8], the target named is Chromo domain-containing protein 1 (Saccharomyces cerevisiae (strain ATCC 204508 / S288c) (Baker's yeast)) (UniProt P32657). In words: ScCHD-1 Enzyme Inhibition Assay. Also: in the data most compounds retested in dose-response had high values. In kind it is functional. The settings on record: 30 µM.
Sequence of Chromo domain-containing protein 1 (Saccharomyces cerevisiae (strain ATCC 204508 / S288c) (Baker's yeast)) (P32657 whole entry, the tested form may be a part): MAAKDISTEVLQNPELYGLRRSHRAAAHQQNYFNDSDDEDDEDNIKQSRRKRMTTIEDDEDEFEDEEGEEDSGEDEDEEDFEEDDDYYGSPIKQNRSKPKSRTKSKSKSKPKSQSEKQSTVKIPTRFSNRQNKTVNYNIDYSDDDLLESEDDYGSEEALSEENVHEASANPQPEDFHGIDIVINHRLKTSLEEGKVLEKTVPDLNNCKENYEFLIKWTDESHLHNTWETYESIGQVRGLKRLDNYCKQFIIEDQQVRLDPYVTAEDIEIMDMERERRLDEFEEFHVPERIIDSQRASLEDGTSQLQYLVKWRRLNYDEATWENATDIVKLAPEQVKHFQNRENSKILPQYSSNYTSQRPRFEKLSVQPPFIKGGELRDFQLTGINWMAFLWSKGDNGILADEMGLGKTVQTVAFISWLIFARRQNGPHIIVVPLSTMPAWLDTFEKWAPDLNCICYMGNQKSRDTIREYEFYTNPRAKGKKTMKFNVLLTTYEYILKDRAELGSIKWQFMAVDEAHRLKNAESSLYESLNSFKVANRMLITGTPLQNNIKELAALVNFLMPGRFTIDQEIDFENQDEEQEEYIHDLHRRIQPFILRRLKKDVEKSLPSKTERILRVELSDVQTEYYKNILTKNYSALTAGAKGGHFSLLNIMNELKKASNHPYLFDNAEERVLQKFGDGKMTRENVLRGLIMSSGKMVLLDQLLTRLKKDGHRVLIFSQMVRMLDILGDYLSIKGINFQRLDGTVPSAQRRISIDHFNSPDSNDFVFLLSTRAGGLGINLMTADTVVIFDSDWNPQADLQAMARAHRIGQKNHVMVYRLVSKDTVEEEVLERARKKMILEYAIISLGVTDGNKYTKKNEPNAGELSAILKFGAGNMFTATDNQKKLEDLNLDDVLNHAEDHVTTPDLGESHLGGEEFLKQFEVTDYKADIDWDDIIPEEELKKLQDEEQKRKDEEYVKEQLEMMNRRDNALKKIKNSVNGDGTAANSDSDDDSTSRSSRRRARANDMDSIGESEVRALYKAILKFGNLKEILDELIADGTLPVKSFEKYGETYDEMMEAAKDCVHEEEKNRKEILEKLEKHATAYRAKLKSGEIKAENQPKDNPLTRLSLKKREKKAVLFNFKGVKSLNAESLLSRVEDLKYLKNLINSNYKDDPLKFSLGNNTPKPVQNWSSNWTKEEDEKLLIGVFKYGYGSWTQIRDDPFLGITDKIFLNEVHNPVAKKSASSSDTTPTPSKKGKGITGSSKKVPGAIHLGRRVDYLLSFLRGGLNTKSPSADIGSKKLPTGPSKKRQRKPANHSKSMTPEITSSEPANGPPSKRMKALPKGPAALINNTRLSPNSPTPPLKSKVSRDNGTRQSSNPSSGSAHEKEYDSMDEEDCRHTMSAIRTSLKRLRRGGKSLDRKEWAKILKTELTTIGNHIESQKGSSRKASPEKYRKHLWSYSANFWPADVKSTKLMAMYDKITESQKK

Sequence of Sialic acid-binding Ig-like lectin 9 (Homo sapiens) (Q9Y336 whole entry): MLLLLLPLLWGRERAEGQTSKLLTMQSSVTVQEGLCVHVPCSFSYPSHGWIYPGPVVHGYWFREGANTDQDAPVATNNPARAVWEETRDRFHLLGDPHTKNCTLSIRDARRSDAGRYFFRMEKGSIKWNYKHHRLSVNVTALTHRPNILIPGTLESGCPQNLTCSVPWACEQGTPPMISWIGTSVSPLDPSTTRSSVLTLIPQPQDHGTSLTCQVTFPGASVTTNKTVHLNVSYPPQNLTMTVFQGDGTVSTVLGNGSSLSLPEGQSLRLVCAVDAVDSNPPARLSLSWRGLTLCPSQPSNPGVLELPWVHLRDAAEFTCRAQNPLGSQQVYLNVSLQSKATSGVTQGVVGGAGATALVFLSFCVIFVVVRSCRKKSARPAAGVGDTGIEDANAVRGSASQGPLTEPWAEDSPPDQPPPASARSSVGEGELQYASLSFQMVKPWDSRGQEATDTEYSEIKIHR
Sequence of Protein translocase subunit SecA (Escherichia coli (strain K12)) (P10408 whole entry): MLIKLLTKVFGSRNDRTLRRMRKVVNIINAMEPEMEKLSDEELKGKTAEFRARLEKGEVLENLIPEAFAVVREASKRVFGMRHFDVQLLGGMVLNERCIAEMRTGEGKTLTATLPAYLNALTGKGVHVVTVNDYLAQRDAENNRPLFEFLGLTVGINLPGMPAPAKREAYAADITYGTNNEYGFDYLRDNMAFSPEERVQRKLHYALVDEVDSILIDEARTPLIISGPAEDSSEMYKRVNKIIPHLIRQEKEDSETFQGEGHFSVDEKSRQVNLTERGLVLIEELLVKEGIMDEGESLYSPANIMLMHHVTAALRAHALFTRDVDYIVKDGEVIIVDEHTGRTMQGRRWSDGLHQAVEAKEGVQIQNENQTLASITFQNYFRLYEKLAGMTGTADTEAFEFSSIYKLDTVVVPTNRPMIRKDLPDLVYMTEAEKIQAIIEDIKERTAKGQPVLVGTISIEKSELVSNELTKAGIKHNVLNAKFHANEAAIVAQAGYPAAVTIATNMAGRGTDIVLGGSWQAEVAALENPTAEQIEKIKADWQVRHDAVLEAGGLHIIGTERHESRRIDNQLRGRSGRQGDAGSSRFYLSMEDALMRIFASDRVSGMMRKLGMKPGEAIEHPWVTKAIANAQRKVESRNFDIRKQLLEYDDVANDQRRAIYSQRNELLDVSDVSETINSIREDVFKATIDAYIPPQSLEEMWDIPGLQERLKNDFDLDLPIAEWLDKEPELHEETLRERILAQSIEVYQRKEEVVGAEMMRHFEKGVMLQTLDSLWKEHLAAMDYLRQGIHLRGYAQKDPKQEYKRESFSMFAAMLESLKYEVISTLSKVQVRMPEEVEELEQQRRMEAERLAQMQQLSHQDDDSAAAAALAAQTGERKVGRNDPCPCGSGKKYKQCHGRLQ

As to `CN(C)CCN1CCCC12CCN(C(=O)c1cccn1C)CC2`, the Percent Effect was -4.21% in test [1]; -1.3% in [2]; 2.81% in test [3]; 2.04% in the test on Trypanosoma cruzi; -2.02% in test [4]; 0.618% in test [5]. Also, the Percent Effect in the test filed under Homo sapiens was -20.1%; in test [6], -0.526%; in test [7] it was -2.56%; in test [8] it was 4.29%.
Turning to `Cc1cc(C)n(CC2CCCCN2C(=O)c2ccc3nncn3c2)n1` (stereo not given), the Percent Effect is -7.43% in [1]; 8% in [2]; 0.804% in [3]; 2.01% in the test with Trypanosoma cruzi; -1.77% in test [4]; 8.06% in [5]. The Percent Effect in the test listed under Homo sapiens is 6.43%; in [6] it was 5.79%; in [7], 10.3%; in [8], -4.66%.
For the compound `CC(C)(C)c1nnc(CN2CCOC(Cn3cncn3)C2)o1` (stereo not given), the Percent Effect in test [1] is -3.4%; in test [2] it was 17.9%; in test [3] it was 1.77%; with Trypanosoma cruzi, 9.67%; in test [4], -6.56%; in [5], 4.18%. The Percent Effect in the test filed under Homo sapiens is 8.6%; in test [6], 4.31%; in test [7], 18.1%; in test [8] it was -4.15%.
As for `CNC(=O)c1cccnc1Oc1ccccc1`, the Percent Effect is -2.06% in test [1]; 19.5% in [2]; 16.3% in [3]; 5.07% in the test with Trypanosoma cruzi; 0% in test [4]; 13.5% in test [5]. Further, the Percent Effect in the test listed under Homo sapiens was 10%; in [6], 4.83%; in [7] it was 12.5%; in test [8], -9.58%.
Take `O=C(NCC1CCOC1)c1ccc(OCC(F)(F)F)nc1` (stereo not given): the Percent Effect was -1.32% in test [1]; 12.8% in [2]; 9.89% in [3]; -4.98% with Trypanosoma cruzi; 2.46% in [4]; 6.91% in [5]. In addition, the Percent Effect in the test filed under Homo sapiens is 25.9%; in test [6], 3.35%; in test [7], 10.8%; in test [8] it was -2.44%.
With `CCn1ncc(NC(=O)c2cc(C3CC3)nc3c2c(C)nn3C)c1C`, the Percent Effect in test [1] is -5.7%; in test [2], 20%; in [3] it was -4.48%; with Trypanosoma cruzi, 3.75%; in [4] it was -2.21%; in test [5] it was 22%. Also, the Percent Effect is 14.6% in the test filed under Homo sapiens, 2.12% in test [6], 15% in test [7] and -28.1% in test [8].
Take `O=C(C1CC=CC1)N1CCC2(CC1)CN(Cc1ccccn1)CCO2`: the Percent Effect in test [1] is -2.34%; in test [2] it was 1.3%; in [3] it was -0.373%; in the test on Trypanosoma cruzi, 2.63%; in test [4], -4.86%; in test [5], 5.74%. Also, the Percent Effect in the test listed under Homo sapiens is -19%; in [6], 1.58%; in test [7], 5.13%; in test [8], 3.73%.
For `O=C(NCCOc1ccc2c(c1)OCO2)N1CCC1`, the Percent Effect in test [1] is -4.13%; in test [2] it was 20.8%; in test [3] it was 6.65%; in the test on Trypanosoma cruzi, -3.36%; in test [4], 5.94%; in test [5], 19.1%. Further, the Percent Effect is -11.1% in the test listed under Homo sapiens, 4.9% in test [6], 16.5% in test [7] and -4.94% in test [8].
In the case of `Cc1cc(C(=O)O)cc(S(=O)(=O)Nc2ccc3c(c2)OCO3)c1C`, the Percent Effect is -0.174% in test [1]; 2.56% in test [2]; -9.72% in [3]; 2.91% in the test with Trypanosoma cruzi; 3.69% in test [4]; 19.7% in [5]. Besides, the Percent Effect was -15.4% in the test filed under Homo sapiens, -4.31% in [6], 10.8% in test [7] and -3.33% in [8].
In the case of `Cn1cc(CC(=O)N2CCC(Nc3cccnn3)CC2)c2ccccc21`, the Percent Effect is -3.59% in [1]; 18.2% in [2]; 3.22% in test [3]; 3.73% in the test on Trypanosoma cruzi; -7.99% in test [4]; 5.96% in test [5]. Besides, the Percent Effect in the test filed under Homo sapiens was 4.59%; in test [6], 7.84%; in test [7], 32.9%; in test [8] it was -10.9%.
Regarding `COc1ccc(C(=O)N2CC[C@H](CO)[C@H](O)C2)c(C)c1`, the Percent Effect is -7.05% in test [1]; 5.41% in test [2]; 10.7% in test [3]; 9.02% with Trypanosoma cruzi; 16.4% in [4]; 10.1% in [5]. For the same compound, the Percent Effect in the test filed under Homo sapiens is 0.399%; in test [6] it was 7.98%; in [7], 9.76%; in test [8] it was -7.71%.
On to `CCOc1c(Cl)cccc1NCc1cc(C)on1`, for which the Percent Effect was -0.827% in test [1]; 12.8% in test [2]; -8.13% in [3]; -1.6% in the test with Trypanosoma cruzi; 2.05% in test [4]; 15.1% in test [5]. The Percent Effect in the test listed under Homo sapiens was 25.9%; in test [6] it was 8.13%; in [7], 22.9%; in test [8] it was -1.3%.
With `O=C(Nc1cccnc1)[C@H]1C[C@H]2OCC[C@H]2N(C(=O)c2ccsc2)C1`, the Percent Effect was -4.32% in test [1]; 11.7% in [2]; 13% in [3]; 4.58% in the test with Trypanosoma cruzi; 17% in test [4]; 10.5% in [5]. For the same compound, the Percent Effect is -7.28% in the test listed under Homo sapiens, 4.74% in test [6], 12.8% in test [7] and 18.5% in [8].
Regarding `Cc1occc1C(=O)N1CCC2(CCC(C(=O)NCC3CC3)O2)CC1` (stereo not given), the Percent Effect is -0.841% in [1]; 19.5% in test [2]; 1.13% in test [3]; -0.75% with Trypanosoma cruzi; 1.83% in [4]; 13% in test [5]. Also, the Percent Effect in the test listed under Homo sapiens is 6.84%; in test [6], 11.6%; in test [7] it was 20%; in test [8], -4.43%.

The record behind these values is ChEMBL document CHEMBL3988442, “University of Dundee, Small-Polar-MMV Screening Library” (2021).
